Sampled rows, rich in hits. Any-hit rate of the full collection: about 27%.
Cav3 T inh: inhibitors of human Cav3.2 T-type calcium channel; O95180; Cav3.2-expressing cells, Fluo-4 calcium fluorescence FDSS; hits give low values; B-score at 10 µM; 4% of 100,000 active;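 active means single-dose well whose peak fluorescence ratio is a statistical outlier from its plate by either plate-standardised score or position-corrected B-score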
CYP2C9 inhib: human CYP2C9 inhibition | P11712 | CYP2C9 Supersomes, luciferin-H conversion, luminescence | inhibition, % at 5 µM | 20% of 96,000 active | AID 777;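 active means blocking of liver enzyme CYP2C9 beyond about 50% at 5 µM, limit read from the data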
Target sequence (P11712 whole entry, looked up): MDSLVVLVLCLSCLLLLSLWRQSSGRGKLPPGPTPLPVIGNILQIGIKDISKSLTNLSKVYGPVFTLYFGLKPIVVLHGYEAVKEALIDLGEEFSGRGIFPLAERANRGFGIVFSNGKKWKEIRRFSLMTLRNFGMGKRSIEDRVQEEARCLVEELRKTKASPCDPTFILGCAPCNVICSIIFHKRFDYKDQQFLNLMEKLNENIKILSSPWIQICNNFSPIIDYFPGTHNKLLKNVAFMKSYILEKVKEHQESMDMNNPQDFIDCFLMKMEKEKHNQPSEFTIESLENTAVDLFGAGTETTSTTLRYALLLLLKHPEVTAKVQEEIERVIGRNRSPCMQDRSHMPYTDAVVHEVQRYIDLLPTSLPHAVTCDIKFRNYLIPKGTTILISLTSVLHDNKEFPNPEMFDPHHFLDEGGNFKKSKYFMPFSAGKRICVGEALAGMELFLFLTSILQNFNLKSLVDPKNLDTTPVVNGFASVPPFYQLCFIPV
CYP2C19 inhib: inhibitors of human CYP2C19. P33261. CYP2C19 Supersomes, luciferin-H EGE luminescence, 30 min. inhibition, % at 5 µM. 21% of 96,000 active;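 active means CYP2C19 inhibition above a set limit at 5 µM in the primary screen, cut at about 50% in these data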
PTK2B oligo ant: Pyk2 (human) oligomerization antagonism. Q14289. Q293 cells, Pyk2 FERM NanoBiT luminescence; hits give low values. z-score (the deposit names both 25 µM and 10 µM). 0.83% of 99,000 active;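 active means Z-score of -3 or lower, scaled per plate to the spread of control and sample wells; inactive means z-score above -3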;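 further: negative z-score means lost luminescence so less FERM oligomerization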
CYP2C9 activ: activators of human CYP2C9; activation factor at 5 µM; 1.4% of 96,000 active; P11712; recombinant CYP2C9, luciferin-H conversion, luminescence; hits give high values; factor 1 = untreated enzyme, 0 = blocked;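 active means activation factor of 2 or more for CYP2C9 at a 5 µM dose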
CYP2C19 act: increases human CYP2C19 enzyme activity. recombinant CYP2C19, luciferin-H EGE luminescence; hits give high values; 0 = fully inhibited enzyme, 1 = untreated enzyme. P33261. activation factor at 5 µM. AID 1025. 96,000 tested, under 10 active;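 active means activation factor of at least 2 at 5 µM in the primary screen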
Numbers stand for hits; – = inactive; · = not tested or not shown.

SMILES	Cav3 T inh	CYP2C9 inhib	CYP2C19 inhib	PTK2B oligo ant	CYP2C9 activ	CYP2C19 act
COc1ccc(NC(=O)CCCCCN2C(=O)CCC2=O)cc1Cl	–	–	–	–	–	–
COc1ccc(C(=O)Nc2nnc(C(F)(F)F)s2)cc1	–	75	–	–	–	–
CCOC(=O)CSc1nnc(SCCN2C(=O)c3ccccc3C2=O)s1	·	83	–	–	–	–
CCS(=O)(=O)n1nc(NCc2cccc(OC)c2)nc1NCc1cccc(OC)c1	-4.16	–	–	–	–	–
COc1cc(NC(=O)C2CCCN2S(=O)(=O)c2cccc3cccnc23)cc(OC)c1OC (centres undefined)	·	83	–	·	–	–
COc1ccc(C(=O)NCCn2ccc3ccccc32)c(OC)c1	–	–	99.8	–	–	–
N#Cc1cnn(Cc2ccccc2)c1N	–	–	–	–	–	–
CCOC(=O)c1nc2cc3n(c(C)c-2c1C)C(C)C(CC)=C3C (centres undefined)	–	·	·	–	·	·
Cc1cc(-c2ccccc2)nc2[n+]1CCN2C	–	–	–	–	–	–
Cc1ccc(NC(=O)c2cc(NC(=O)C3CC=CCC3C(=O)O)ccc2N2CCOCC2)cc1Cl (centres undefined)	–	61	–	–	–	–
COc1ccccc1N1CCN(C(=O)c2cc3cc(Br)ccc3oc2=O)CC1	–	–	59	·	–	–
Cc1ccc2c(CC(=O)OC(C)C(=O)NCc3ccc4c(c3)OCO4)coc2c1 (centres undefined)	-5.1	94	53	–	–	–
COc1ccc(OC)c(-c2cc(C(=O)N3CCc4ccccc4C3)no2)c1	–	–	–	–	–	–
COc1ccc(Cl)cc1NC(=O)CSc1nc(N2CCCCC2)nc(N2CCCCC2)n1	–	84	–	–	–	–
Cc1csc(=Nc2c(C)n(C)n(-c3ccccc3)c2=O)n1Cc1ccccc1	–	–	82	–	–	–
O=C(COc1ccccc1)N1CCN(c2ccc([N+](=O)[O-])c(N3CCCCC3)c2)CC1	–	79	64	–	–	–
COCc1nc2ccccc2n1CCOc1ccccc1OC	–	–	59.6	–	–	–
COc1ccc(/C=C(/C#N)C(=O)Nc2cccc(C)c2C)cc1C(=O)O	–	–	58	–	–	–
Cc1c(NC(=O)CC(=O)Nc2c(C)n(C)n(-c3ccccc3)c2=O)c(=O)n(-c2ccccc2)n1C	–	–	–	–	–	–
CCn1nnnc1-c1ccc(OC)c(S(=O)(=O)NCCc2ccccc2)c1	–	68	89	–	–	–
O=C(CSc1ccccn1)Nc1nc2ccc(Br)cc2s1	–	–	–	–	–	–
COC(=O)COc1ccc(S(=O)(=O)NCc2ccco2)cc1Cl	·	–	58	–	–	–
CCc1nc(SCc2ccc(F)cc2)[nH]c(=O)c1C#N	-7.7	·	·	–	·	·
Clc1ccc(CN2CCCCCCC2)cc1Cl	–	–	85	–	–	–
COc1ccc(CCNC(=O)c2nc3ncccn3n2)cc1OC	·	–	–	–	–	–
SMILES	Cav3 T inh	CYP2C9 inhib	CYP2C19 inhib	PTK2B oligo ant	CYP2C9 activ	CYP2C19 act
Cc1ccc(OCC(=O)N2CCN(c3ccc([N+](=O)[O-])c(N4CCOCC4)c3)CC2)cc1	–	57	–	–	–	–
Cn1c(N)c(C(=O)c2cc(-c3ccccn3)nc3ccccc23)c(=O)[nH]c1=O	–	–	–	–	–	–
CCc1ccccc1NC(=O)CCc1nc(-c2ccc(C)cc2)no1	·	–	–	–	–	–
CCOC(=O)C1=C(C)N(C2CCCCC2)C(=O)C1	–	–	94	–	–	–
CCOC(=O)N1CCN(C(=O)c2ccc(C#CC3(O)CCCCC3)cc2)CC1	–	–	–	–	–	–
CCN1C=CC2=C(C#N)C(N)C(C#N)(C#N)C(c3ccccc3C(F)(F)F)C2C1 (centres undefined)	–	·	·	–	·	·
CCCOC(=O)c1ccc(OCC(O)CN2CCN(C(=O)c3ccccc3)CC2)cc1 (centres undefined)	–	64	–	–	–	–
COC(=O)c1cccc(OCC(O)Cn2ccnc2)c1 (centres undefined)	·	88	100	–	–	–
CN(C)S(=O)(=O)c1ccc(C(=O)OCC(=O)NC(=O)NCc2ccccc2)cc1	–	–	–	–	–	–
Cc1ccc2cc(C(c3nnnn3C(C)(C)C)N3CCCC3)c(=O)[nH]c2c1C (centres undefined)	·	–	–	·	–	–
O=C(COC(=O)c1cccc2ccccc12)Nc1ncc(C(F)(F)F)cc1Cl	–	–	–	–	–	–
CCOC(=O)c1c(NC(=O)c2noc3c2CCCC3)sc(C)c1C	–	–	–	·	–	–
CC(=O)Nc1cccc(NC(=O)c2oc3ccccc3c2C)c1	·	–	53	·	–	–
Brc1cccc(CN2CCCCCCC2)c1	–	–	77.2	–	–	–
CCC(C)N1C(=O)C2C(C(=O)Nc3cccc(OC)c3)C3C=CC2(O3)C1C(=O)NC1CCCCC1C (centres undefined)	–	–	–	–	–	–
COc1ccc(CSc2nnnn2-c2ccccc2)cc1	·	89	96	–	–	–
COC(=O)c1ccc(N2CCN(S(=O)(=O)c3ccc4ccccc4c3)CC2)c([N+](=O)[O-])c1	–	–	–	–	–	–
CCOC(=O)N1CCN(c2nc(C)cc(C(F)(F)F)n2)CC1	–	–	66	–	–	–
CC12CCC(C(=O)Nc3cccc4ccccc34)(C1Br)C2(C)C (centres undefined)	–	–	–	–	–	–
O=C(O)CC1=C(O)C(=O)N(c2ccccc2)C1c1ccccc1 (centres undefined)	–	–	–	–	–	–
CCCCNC(=O)CC1N=C2c3ccccc3N=C(SCC(=O)Nc3cccc(OC)c3)N2C1=O (centres undefined)	–	–	–	–	–	–
O=C(OCc1ccccc1)c1ccccc1	–	·	·	·	·	·
CCC1CCCCN1C(=O)c1nn2cccnc2c1Cl (centres undefined)	–	–	–	–	–	–

Bioassay records as filed in PubChem.
